Assay outcomes deposited in PubChem by National Center for Advancing Translational Sciences (NCATS).
Only some compounds are listed: those with a hit (about 7.9% of all), similar ones and a draw of the others.
Lassa entry inh: Lassa virus entry inhibition | Lassa virus pseudotype entry inhibition, cell reporter | hit rate 1.2% among 300,000 | Potency, µM (series often up to 37.9 µM), inactives show top-dose activity change, negative = inhibition, usual class: inhibitors; calls by dose curve; tested in HEK293 cells; also: potency is read from the fitted curve at half-maximal effect; nearly all actives have a fitted effect of over 50% in size
MARV entry inh: Marburg virus entry inhibition; Marburg virus pseudotyped entry inhibition, cell reporter; Potency, µM (series often up to 37.8 µM), inactives show top-dose activity change, negative = inhibition, usual class: inhibitors; hit rate 1.8% among 300,000; AID 540276; calls by dose curve; tested in HEK293 cells; also: potency is read from the fitted curve at half-maximal effect
HCMV antiviral: human cytomegalovirus inhibition; HFF cells, HCMV-luciferase reporter, 72 h; stronger effect = lower value; hit rate 4.5% among 410,000; activity change, negative = inhibition, % at 57.5 µM; in the data active = activity change below about -60%; inconclusive = no clear call, values can overlap the other calls; inactive = above about -39%
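Two-dose cell screen: HFF monolayers treated with compounds and infected with luciferase-expressing HCMV at 1 PFU/cell, 72 h at 37C, then lysed for luciferase measurement.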
HCV inh: inhibitors of hepatitis C virus infection | Huh7.5.1 HCVcc-Cre infection, luciferase reporter, 44 h | Potency, µM (doses to about 41.8 µM), for the others: at the top dose activity change, negative = inhibition, usual class: inhibitors | hit rate 3.4% among 340,000 | AID 651820; active = well fitted inhibition curve with a large enough effect; inconclusive = small, poorly fitted or top-dose-only effect, or another doubt; inactive = no such curve, though single readings can be large or run the other way; also: potency is read from the fitted curve at half-maximal effect
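HCVcc-Cre virus at an moi near 0.5 was added right after compound to cells cultured 4 h from seeding (1,000 cells/well). Luciferase activity was determined 44 h later, 15 min after substrate addition at RT.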
FMDV inh: antivirals against foot and mouth disease virus. hit rate 1.2% among 410,000. Potency, µM (highest dose often 57.9 µM), for the others: at the highest dose activity change, negative = inhibition, most hits filed as inhibitors. FMDV antiviral cell-based qHTS; calls by dose curve; tested in HEK293T cells; also: read-out not given here; potency is read from the fitted curve at half-maximal effect; nearly all actives have a fitted effect of over 45% in size
Numbers without * were called inactive; u = inconclusive; x = no result given; ! = a repeat was not active; [ ] = remark or other dose. % is scaled to controls: 0 for no effect and ±100 for the full control effect.

SMILES | Lassa entry inh | MARV entry inh | HCMV antiviral | HCV inh | FMDV inh
CCc1ccccc1NC(=O)N1CC(CC)Oc2ccc(Cl)cc21 (stereo not given) | u | x | -61* | x | -17%
O=C(CCCc1c[nH]c2ccccc12)Nc1ncccc1O | x | x | -88* | -9% | -15%
O=C(CSc1c2c(nc3cc(Cl)ccc13)CCCC2)NCc1ccccc1Cl | u | u | -80* | x | u
Cc1ccccc1C(=O)Nc1cccc(NC(=O)c2ccc(-c3ccc(Br)cc3)o2)c1 | u | u | -96* | u | u
O=C(Nc1ccc(-c2nc3cc(NC(=O)c4ccc(F)cc4)ccc3o2)cc1)c1ccc(F)cc1 | 13%[46.1 µM] | x | -5 | x | 7%
Cc1ccn2c(NCc3ccccc3)c(-c3cccc(SC4CCCCC4)c3)nc2c1 | x | x | 10 | u | u
Clc1ccccc1Nc1nnc(-c2ccncc2)s1 | 5µM* | u | u | -19% | u
COc1cc(C(=O)O/N=C2/C=CC(=O)C(C)=C2C)cc(OC)c1OC | -3% | 0%[46.1 µM] | -105* | -19% | u
O=S(=O)(NCCS(=O)(=O)N1CCN(c2ccccc2)CC1)c1ccc(Br)cc1 | 1%[46.1 µM] | x | -29 | x | -7%
CCOC(=O)c1cc(-c2ccccc2)n(CCC(=O)Nc2ccc(C(F)(F)F)cc2)c1C | u | x | -98* | x | u
CC(=O)NCCNc1nc(-c2ccc(N(C)C)cc2)nc2ccccc12 | x | x | x | x | 13%
CC1CCCCC1NC(=S)Nc1ccc(SC(F)F)cc1 (stereo not given) | u | -17% | -100* | 11µM* | -9%
CCn1cc(C(=O)NCc2cccc(F)c2)c(=O)c2cc(F)c(N3CCN(C(=O)c4ccco4)CC3)cc21 | u | u | -86* | u | 16µM*
NC(=O)c1nsc(C(=O)N(c2ccc3c(c2)OCCO3)C(C(=O)NCC2CCCO2)c2ccc(F)cc2)c1N (stereo not given) | u | u | -74* | u | 10%
N#C/C(=C/c1ccc(-c2ccc(Br)cc2)o1)C(=O)NC1CCCCC1 | u | u | u | 14µM* | -6%
Cc1ccc(-c2nc3sc(CCNC(=O)c4ccc(F)c(F)c4)c(C)n3n2)cc1 | -29%[46.1 µM] | x | 35 | x | -14%
O=C(Nc1cccc2ccccc12)c1ccc([N+](=O)[O-])s1 | u | -26% | -98* | u | -16%
CCOC(=O)/C=C(\C)Sc1cc(=O)oc2ccccc12 | -17% | -28% | -7 | u | 0%
COc1ccc(NC(=O)CN2C(=O)C(c3ccc(C)cc3)=NC23CCCCCC3)cc1Cl | -22%[46.1 µM] | u | -22 | x | -1%
Cc1ccc(-n2nc3c(=O)n(C(C)C(=O)NCc4ccc(Cl)cc4)nc(C)c3c2C)cc1 (stereo not given) | x | x | -68* | 22µM* | u
Cc1cccn2c(=O)c(C=O)c(Cl)nc12 | u | u | -88* | u | 32µM*
Cc1ccc(-c2csc(N(CCO)CCCn3c(C(F)(F)F)nc4ccccc43)n2)cc1 | x | x | -64* | 10µM* | u
O=C(CN(c1ccccc1Cl)S(=O)(=O)c1ccccc1)NC1CC2CCC1C2 (stereo not given) | x | x | -31 | x | 2%
CC[C@]1(C(=O)OC)[C@H]2C(=O)N(C)C(=O)[C@H]2[C@H]2CN=C(SCc3ccc(OC)cc3)N21 | x | x | 5 | 36% | 4%
O=c1c(S(=O)(=O)c2ccc(Cl)cc2)cn(Cc2ccc(F)cc2)c2ccc(F)cc12 | 0%[46.1 µM] | -8%[46.1 µM] | -6 | x | -11%
SMILES | Lassa entry inh | MARV entry inh | HCMV antiviral | HCV inh | FMDV inh
COc1ccc(NC(=O)CC2C(=O)N(c3ccc(C)cc3)C(=O)N2Cc2cccnc2)cc1 (stereo not given) | 10%[46.1 µM] | x | -38 | x | -16%
Cc1ccc(NC(=O)c2ccc(=O)[nH]n2)cc1S(=O)(=O)Nc1ccccc1Cl | x | x | 0 | 1% | 41%
COc1cc2c(cc1C1NC(=S)NC(C)=C1C(N)=O)CCCC2 (stereo not given) | x | x | 46 | 4% | 3%
Cc1ccc(C)c(Cn2c3ccccc3c3cnn(CC(=O)NCC(C)c4ccccc4)c(=O)c32)c1 (stereo not given) | u | 5%[46.1 µM] | -11 | x | -18%
Cc1ccc(N2CC(NC(=O)c3cc4ccccc4o3)CC2=O)cc1 (stereo not given) | 6%[46.1 µM] | x | 41 | x | -12%
COc1ccc(/C(O)=C2\C(=O)C(=O)N(c3cc(C)on3)[C@H]2c2ccccc2OC)cc1C | x | -3% | x | x | x
CN1CCN(C(=O)Cn2c(-c3cccs3)cc3cc(Cl)ccc32)CC1 | 6%[46.1 µM] | x | -27 | x | -3%
COc1ccc(C2=NC(C)(C)N(CC(=O)Nc3cccc(C)c3)C2=O)cc1 | -17%[46.1 µM] | u | -11 | x | 6%
O=C(C[n+]1cc(Br)cc(Br)c1)c1ccc(Cl)cc1 | 22%[46.1 µM] | -21%[46.1 µM] | 71 | 32µM* | -3%
O=C(Nc1ccccc1C(F)(F)F)N1CCN(c2ccc3nnc(-c4ccc(F)cc4)n3n2)CC1 | -24% | u | -12 | u | -18%
Cc1ccccc1OCC(=O)Nc1nnc(COc2ccccc2)s1 | -6% | -6% | -79* | -16% | -4%
CCOC(=O)c1csc(NC(=O)c2ccccc2)n1 | x | x | 77 | u | 22%
Cc1ccc(-c2nc(CS(=O)CC(=O)NCCCN3CCN(Cc4ccccc4)CC3)c(C)o2)cc1 (stereo not given) | u | 11µM* | -75* | 10µM* | -23%
CCCOc1ccc(/C(O)=C2\C(=O)C(=O)N(CCN(C)C)[C@H]2c2ccncc2)cc1 | x | 20% | x | x | x
NC(=O)c1nsc(C(=O)N(c2ccccc2)C(C(=O)NCC2CCCO2)c2ccc(F)cc2)c1N (stereo not given) | -28%[46.1 µM] | u | u | 4% | -18%
O=c1oc2ccccc2c2c1cnc1ccccc12 | x | x | 40 | 8% | -12%
Cc1cc(NC(=O)c2ccc(OCC3CCCO3)cc2)ccc1Br (stereo not given) | x | x | -81* | x | -19%
O=C([C@@H]1CC1(c1ccccc1)c1ccccc1)N1CCOCC1 | x | -6% | x | x | x
CCC(=O)N1[C@@H]2Cn3c(cccc3=O)[C@H]1[C@@H](C(=O)NC1CCCCC1)[C@@H]2CO | x | x | 5 | x | x
O=C(NNS(=O)(=O)c1ccc2ccccc2c1)C1CCN(Cc2ccccc2)CC1 | 10% | u | -107* | 15% | -17%
CCOc1cc(/C=N/Nc2nc(C)cc(=O)[nH]2)ccc1O | 13%[46.1 µM] | u | 64 | 9% | 28%
O=C(Nc1ccccc1C(=O)OCc1cc(=O)n2c3c(sc2n1)CCCC3)c1ccccc1 | -3%[46.1 µM] | x | -83* | x | -25%
CC(=O)n1c(Cl)c(NC(=O)CCl)c2ccccc21 | u | u | -98* | 14µM* | 32µM*
O=C(c1ccc(F)cc1)N(c1ccccc1F)C(CCc1ccccc1)c1nc2ccccc2[nH]1 (stereo not given) | x | x | 11 | x | x
Cc1ccc2c(c1)C(=O)OC(C(=O)Nc1ncc(Cc3ccccc3)s1)C2 (stereo not given) | 2%[46.1 µM] | 29%[46.1 µM] | 1 | x | -11%
CC(C)S(=O)(=O)c1oc(-c2ccc(F)cc2)nc1S(=O)(=O)c1ccccc1 | u | u | -97* | x | 16µM*
O=C(CCN1C(=O)COc2ccccc21)N1CCN(c2ccccn2)CC1 | u | 9% | -73* | -5% | x
